# In the library only some 7.1% were active in any assay of this set; here they are far more common.
# ELG1 genotoxic – induces genotoxicity in HEK293T cells with luciferase-tagged ELG1 | HEK293T ELG1-luciferase reporter, luminescence, 16 h | Potency, µM (doses to about 46 µM), without a hit: at the highest dose activity change, positive = activation, most hits filed as activators | hit rate 1.3% among 330,000 | AID 504466; note: % of control where 0% means no effect; nearly all actives have a fitted effect of over 60% in size
#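 HEK293T cells expressing luciferase-tagged ELG1 were treated with compound or DMSO for 16 hr at 37°C. Luciferase activity was then read after 30 min with ONE-Glo at room temperature; rising signal flags genetic stress.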
# MCF10A rereplic – DNA re-replication induction in MCF 10a cells. MCF 10A DNA re-replication, Hoechst nuclear intensity, 48 h. AID 624296. Potency, µM (titrated, usually from 46.1 µM), for the others: top-dose activity, positive = re-replication, most hits filed as activators. hit rate 2.9% among 350,000; note: % of control where 0% means no effect; nearly all actives have a fitted effect of over 50% in size
# A-T KAP1 phos – potential ataxia-telangiectasia treatment. F2112 A-T fibroblasts, KAP-1 phosphorylation AlphaLISA; neocarzinostatin DNA damage 30 min before lysis. hit rate 0.19% among 320,000. AID 485349. Potency, µM (doses to about 57.5 µM), for inactives: at the top dose activation, usual class: activators; note: % of control where 0% means no effect; nearly all actives have a fitted effect of over 45% in size
#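 ATM-like activity read as KAP-1 phosphorylation via AlphaLISA donor/acceptor antibody pairs after lysis and 6 hr at 25C. Cells were ATM-null patient fibroblasts (F2112, hTERT), dosed 60 min, then exposed to the DSB inducer NCS for 30 min.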
# p53 reactivation – restores transcriptional activity of mutant p53; AID 504706; H1299 p53-A138V BP100-luciferase reporter, luminescence, 24 h; Potency, µM (series often up to 92.2 µM), without a hit: at the highest dose activity change, positive = activation, usual class: activators; hit rate 0.063% among 320,000; note: % of control where 0% means no effect; nearly all actives have a fitted effect of over 45% in size
#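 H1299 (p53-null), stable ts p53-A138V + BP100-Luc; 1000 cells/well, Opti-MEM/10% FBS; cpd 4 pt, 1:5; 24 h, 37 deg C, 5% CO2; detection reagent 10 min RT; luminescence.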
# ELG1 repair inh – inhibitors of ELG1-dependent DNA repair in HEK293T cells. hit rate 2.3% among 330,000. HEK293T ELG1-luciferase reporter, luminescence, 16 h; DNA damage induced by 5-fluorouridine. Potency, µM (top dose mostly 46.1 µM), inactives show top-dose activity change, negative = inhibition, hits mostly inhibitors; note: % is set by controls: 0 for no effect and ±100 for the full control effect; nearly all actives have a fitted effect of over 55% in size
#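 5-Fluorouridine DNA damage + compound/DMSO, 2,000 cells/well, 16 h, 37 °C/5% CO2. ONE-Glo, 30 min RT, luminescence. Readout = decrease in reporter signal.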
# SW480 rerep – induces DNA re-replication in SW480 colon adenocarcinoma cells; SW480 DNA re-replication, Hoechst DNA content imaging, 48 h; Potency, µM (series often up to 46.1 µM), inactives show top-dose re-replication activation, usual class: activators; hit rate 1.8% among 340,000; AID 624297; note: % of control where 0% means no effect; nearly all actives have a fitted effect of over 55% in size
#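 First, 250 cells per well were seeded. Next, compound or vehicle (23 nL) was pinned in, plates sat 48 hr at 37 C. Finally Hoechst was added for 40 min before fluorescence scanning.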
# The depositor's hits bear a star; ? = inconclusive; / = no result shown. Calls come from the whole dose curve; as a rule, active = well fitted curve in the direction sought with a large enough effect; inconclusive = small, poorly fitted or top-dose-only effect, or another doubt; inactive = no such curve, though single readings can be large; an effect the other way counts as inactive or inconclusive. Potency is the fitted concentration of half-maximal effect.
SMILES,ELG1 genotoxic,MCF10A rereplic,A-T KAP1 phos,p53 reactivation,ELG1 repair inh,SW480 rerep
CN(C)c1ccc(/C=N/NC(=O)CCC(=O)NCc2ccccc2)cc1,-1.1%,-2.1%,-4.4%,16.6%,5.1%,0.3%
c1ccc2sc(-c3ccc4c(c3)OCO4)nc2c1,0.581µM*,?,5.2%,?,?,8.1%
CCOC(=O)c1c(NC(=O)c2ccc(C)cc2)sc2c1CC(C)(C)OC2,-2.7%,?,0.6%,-2.8%,8.2µM*,-0.7%
COc1ccccc1NC(=O)COC(=O)CCn1c(C)csc1=O,2.9%,-13.8%,-3.3%,7.2%,12.2%,?
Cc1cc(C(=O)COC(=O)c2ccc(F)cc2F)c(C)n1C1CC1,?,-4.6%,-7.6%,?,?,-6.1%
CCCCOc1ccc(CONS(=O)(=O)c2ccc(NC(C)=O)cc2)cc1Cl,-2.1%,20.6µM*,-5.0%,5.1%,-21.7%,-1.1%
O=C(OCC(=O)N1CCOCC1)c1ccccc1Br,?,-2.0%,1.7%,17.0%,?,-5.8%
Cc1noc(C)c1C(=O)OCC(=O)c1c[nH]c2ccccc12,6.4%,0.2%,-2.3%,?,32.9%,0.7%
OCCN1CCN(c2nc(-c3ccccc3)c3cc(Cl)ccc3n2)CC1,-0.9%,?,-2.5%,-9.8%,8.0%,14.6µM*
COc1cc(-c2cc(C(=O)NCc3ccco3)c3ccccc3n2)cc(OC)c1OC,-22.4%,-8.2%,-1.4%,-6.2%,13µM*,5.6%
COc1cc(OC)cc(-c2nnc(SCC(=O)N(C(C)C)C(C)C)o2)c1,-3.6%,?,17.4%,-0.4%,-12.7%,-0.8%
CC1CC1c1ccc(/C=C(\C#N)C(=O)Nc2ccccc2Cl)o1 (stereo unspecified),17.6%,16.4µM*,6.2%,0.7%,?,4.2%
CN(CCc1ccccc1)C(=O)c1ccc(NC(=O)Cc2ccc(NC(=O)C3CCCN(C(=O)C4CC4)C3)cc2)cc1 (stereo unspecified),/,-16.5%,/,/,/,18.4µM*
OCl,/,3.0%,/,/,/,-6.4%
COc1ccc(-c2cc(C(=O)NCCCn3ccnc3)c3ccccc3n2)c(OC)c1,3.1%,-1.7%,-2.5%,-0.4%,-8.1%,-1.8%
COc1ccc(NC(=O)C(=O)NCC2CCCN2S(=O)(=O)c2cccs2)cc1 (stereo unspecified),0.4%,6.51µM*,4.6%,-2.9%,-10.8%,2.59µM*
COc1ccccc1Nc1nc(NCc2ccco2)c2ccccc2n1,-10.3%,23.1µM*,0.0%,0.0%,20.6µM*,-24.5%
CCN(CC)CC(=O)N1c2ccccc2Oc2c(c(=O)n(C)c(=O)n2C)C1c1cccc([N+](=O)[O-])c1 (stereo unspecified),0.0%,-2.0%,47.2%,2.2%,-0.3%,-7.4%
CCOC(=O)C1=CN(Cc2ccco2)S(=O)(=O)NC1c1ccc(Br)cc1F (stereo unspecified),6.5%,?,-5.2%,-8.0%,1.5%,?
CCC(CO)Oc1cc(NCc2cc(C)cc(C)c2)c2ncn(C(C)C)c2c1 (stereo unspecified),-2.1%,1.5%,-1.1%,-5.6%,-20.7%,12.5%
Cc1ccc(S(=O)(=O)N2CCN(C)CC2c2ccccc2)cc1 (stereo unspecified),1.6%,0.7%,7.1%,-0.1%,3.7%,1.6%
COCCNc1cc(C)nc2cc(-c3ccc(C)cc3)nn12,?,?,1.8%,-0.8%,12.8%,16.4µM*
Cc1ccccc1OCCNC(=O)c1ccc2ccccc2n1,20.6µM*,?,12.5%,?,?,-0.1%
CC(=O)OCC(=O)Nc1ccc(SC(F)F)cc1,0.2%,0.5%,1.2%,9.6%,0.5%,-8.5%

# Screening results (PubChem BioAssay)
